Measured values taken from ChEMBL document CHEMBL4513216, “Probing the Open Global Health Chemical Diversity Library for Multistage-Active Starting Points for Next-Generation Antimalarials” (ACS Infect Dis, 2020).
In all, about 69,000 compounds went through this assay and about 8,600 (12%) showed an effect of 50% or more. The sample holds strong results, similar compounds and a random draw of the others, so the mix is not that of the screen.

Test system: Plasmodium berghei
Test: Screen against P. berghei liver stage (PbLuc), transformed with Luciferase, at 10uM
Format: functional, HepG2
Settings: tested at 10 uM

SMILES	INHIBITION [%]
c1cc(CCNc2ncnc3c2CCN(Cc2ccoc2)CC3)ccn1	12.8
Cn1cc(-c2cnc(N3CCOCC3)nc2)cc1C(=O)N1CCCC1	-50.9
COCCCN1CC2(CCCN(c3ncc(Cl)cc3F)C2)CCC1=O (stereo not drawn)	37.7
CCc1ccsc1C(=O)NC(C#N)CC (stereo not drawn)	30.9
CC(NC(=O)C1=NN(C)C(=O)CC1)c1cccc(Cl)c1 (stereo not drawn)	24.3
COc1ncccc1C(=O)N1CC[C@H]2C[C@@H](C)O[C@@H]2C1	-40.3
Cc1cc(F)c2c(c1)CCCN2Cc1cc(=O)n(C)c(=O)n1C	-14.2
CC(NCc1cnc(N2CCOCC2)nc1)c1ccc(Cl)s1 (stereo not drawn)	51.8
CCCC(C)CN1CCC(n2cc(CCCO)nn2)CC1 (stereo not drawn)	13.7
CN(Cc1ccc2c(c1)OCO2)C(=O)C1CC(c2cccc(F)c2)=NO1 (stereo not drawn)	-14.3
CCCc1n[nH]c(C2CN(CCNS(C)(=O)=O)CCO2)n1 (stereo not drawn)	-69
CCN1CCOC(CNCc2ccccc2OCC(=O)N(C)C)C1 (stereo not drawn)	12.8
O=C(NCC1CC1)[C@H]1CC[C@@H]2[C@@H](CCN2Cc2ccoc2)O1	26.8
COCC1CN(C(=O)c2cccn2C)Cc2nccn2C1 (stereo not drawn)	42.1
Clc1snnc1CN1CCCC1Cn1cccn1 (stereo not drawn)	-36.1
O=C(c1ccc(O)cc1)N1C[C@@H]2OCCN(c3ncccn3)[C@@H]2C1	-15.2
CCc1cc(NCCCC2CCOC2)n2nccc2n1 (stereo not drawn)	48.1
O=C(CNC(Cn1cccn1)c1ccccc1)Nc1cnccn1 (stereo not drawn)	-12.4
Cc1nn(C)c(C)c1NC(=O)CN1CCCC1c1c(C)nn(C)c1C (stereo not drawn)	28.8
CNc1nc(C(=O)N2CCCC(CO)(CCCOC)C2)cs1 (stereo not drawn)	58.6
Cc1cnn(C2CCCN(C(=O)c3cccc4c3OCO4)C2)c1 (stereo not drawn)	56.6
Cc1cc(N2CCN(Cc3cn(C)nc3C)CC2)cc(C2CCNC2)n1 (stereo not drawn)	18.225
O=C(c1ccco1)N1CCCC2(C1)CN(c1nncs1)CCO2 (stereo not drawn)	45.7
O=C(C1CC1)N1CCN(C(=O)C2CC(=O)N(c3ccccc3Br)C2)CC1 (stereo not drawn)	-56.4
CC(=O)Cn1ncc(N2CCOCC2)cc1=O	-10.5
Cn1cnc2cc(C(=O)NS(=O)(=O)CC3CCCC3)ccc21	-20.6
COc1cccc(CC(=O)N2CCN(C)c3ncccc3C2)c1	-93

SMILES	INHIBITION [%]
Fc1ccc(C2(CNC3=NCCN3)CCCC2)cc1	27.6
Cc1nc(NC(=O)C(C)n2ncc(Br)c2C)sc1C (stereo not drawn)	21.5
COC(=O)c1ccc(N2CCN(C(=O)c3cnccn3)C(C)C2)cc1 (stereo not drawn)	-23.8
Cc1nc(NC(=O)CN2C(=O)c3ccccc3NC2C(C)C)sc1C (stereo not drawn)	32.2
COc1cccc(CNc2nnc(C(C)(C)C)o2)c1OC	7.22
COc1ccc(C)cc1-n1cnnc1CC1CCNCC1	64.6
O=C1CCc2cc(S(=O)(=O)NC(=O)c3ccc4c(c3)CCO4)ccc2N1	44.7
CS(=O)(=O)N1CCC(C(=O)NC(Cc2ccsc2)c2nccs2)CC1 (stereo not drawn)	38.1
Cc1cc(CNCC2(O)CCOCC2)ccc1Br	54.4
c1csc(CN2CCc3ncnc(C4CCOC4)c3CC2)n1 (stereo not drawn)	31.4
CCN(Cc1nonc1C)C(=O)c1cc(C(F)(F)F)nn1C	29.9
CCC(C)N1CCc2nc(N3CCCC3)nc(NC(C)C)c2C1 (stereo not drawn)	2.59
COc1c(C2CCCN2Cc2cn3ccsc3n2)c(C)nn1C (stereo not drawn)	65.6
Cc1nc(CC(=O)NCc2csc(N3CCCC3)n2)cs1	70.3
CC(=O)N1CCN(C(=O)c2cccc(OCc3cscn3)c2)CC1	1.82
Fc1ccc(C2CN(c3ncnc4[nH]ncc34)CCO2)cc1 (stereo not drawn)	40.8
CCn1ccnc1CNC1CC(=O)N(CCc2cccc(Cl)c2)C1 (stereo not drawn)	-6.39
CNc1nc(CNC(=O)Nc2ccc(OC(C)C)cc2C)cs1	57.2
c1cc(CO[C@@H]2CC[C@H]3[C@H]2OCCN3Cc2ccoc2)ccn1	55.7
CCn1cc(Cl)c(C(=O)NCCCO)n1	20.1
CNS(=O)(=O)c1ccc(CCC(=O)NCc2cccc(OC)c2)cc1	-74.6
Cc1nc2sccn2c1CNC1(c2ccccc2F)CCCC1	52.4
COc1cccc(CNc2cc(N3CCCC3CO)ncn2)n1 (stereo not drawn)	-14.6
Cc1nc(O)cc(CCNC(=O)c2ccccc2N2CCCC2)n1	18.5
COc1cccc(CN2CCC3(CCN(c4ncc(F)cn4)CC3)C2)c1	46.7
CC(C)OC[C@H]1CCC[C@]12CN(S(=O)(=O)c1cccs1)CCO2	45.2
